Hits are enriched below; roughly 7.5% of the tested compounds scored in any of these assays.
FLuc counter: qHTS profiling assay for firefly luciferase inhibitor/activator using purifed enzyme and Km concentrations of substrates (counterscreen for miR-21 project); Luciferin 4-monooxygenase (Photinus pyralis), P08659; 360,000 compounds, 6.9% hits; purified FLuc, Km substrates, luminescence inhibition; Potency, µM (top dose mostly 57.5 µM), hits mostly inhibitors; also: nearly all actives have a fitted effect of over 55% in size
Target sequence (P08659 whole entry, looked up): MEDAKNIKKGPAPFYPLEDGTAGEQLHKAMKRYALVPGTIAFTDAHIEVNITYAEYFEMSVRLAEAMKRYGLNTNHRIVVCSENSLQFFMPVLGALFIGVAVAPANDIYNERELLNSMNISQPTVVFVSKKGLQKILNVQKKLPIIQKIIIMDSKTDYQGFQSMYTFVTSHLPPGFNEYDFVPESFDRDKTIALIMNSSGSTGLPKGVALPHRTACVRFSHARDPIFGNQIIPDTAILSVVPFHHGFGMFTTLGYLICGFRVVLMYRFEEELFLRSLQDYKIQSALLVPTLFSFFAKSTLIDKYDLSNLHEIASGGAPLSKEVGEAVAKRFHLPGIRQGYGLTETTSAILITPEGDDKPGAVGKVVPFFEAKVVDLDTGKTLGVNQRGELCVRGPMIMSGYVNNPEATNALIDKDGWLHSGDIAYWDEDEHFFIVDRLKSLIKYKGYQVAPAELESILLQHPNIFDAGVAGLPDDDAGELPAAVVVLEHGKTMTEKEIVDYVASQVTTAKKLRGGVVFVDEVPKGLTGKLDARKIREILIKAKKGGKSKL
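Purified P. pyralis luciferase (10nM final) with 10uM D-luciferin and 10uM ATP (Km levels) in 50mM Tris acetate pH 7.5, 10mM Mg acetate, 0.01% Tween-20, 0.05% BSA; qHTS 6-point titration, ~60 µM downward; luminescence read.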
NPC1 prom act: qHTS Assay for NPC1 Promoter Activators; Huh7 NPC1 promoter luciferase reporter, 24 h; Potency, µM (titrated, usually from 9.22 µM), usual class: activators; 320,000 compounds, 2.4% hits; AID 485313, 2010; also: nearly all actives have a fitted effect of over 60% in size
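Luciferase expression driven by the NPC1 promoter was measured in stably transfected Huh7 cells after a 24 h compound incubation, using a luciferase reagent and a luminescence read.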
SMN2 splice up: qHTS Assay for Enhancers of SMN2 Splice Variant Expression; HEK293 SMN2-luciferase splicing reporter, luminescence, 30-36 h; Potency, µM (series often up to 46.1 µM), most hits filed as activators; 210,000 compounds, 2.8% hits; also: nearly all actives have a fitted effect of over 55% in size
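HEK293 cells carry an SMN2 […]–luciferase reporter in which exon 7 inclusion puts luciferase in frame. Cells were plated 10-12 h before compound addition, then incubated 30-36 h at 37C. ONE-Glo luminescence was read; sodium butyrate at 4.5 mM final served as control.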
KinaseGlo FLuc: Counterscreen for Luciferase (Kinase-Glo TM) Inhibition; Luciferin 4-monooxygenase (Photuris pensylvanica), Q27757; Kinase-Glo luciferase, ATP luminescence, 8 min; Potency, µM (series often up to 38.3 µM), most hits filed as inhibitors; 200,000 compounds, 0.28% hits; AID 1379, 2008; also: nearly all actives have a fitted effect of over 60% in size
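Kinase-Glo luciferase light output from ATP and luciferin was measured with 10 uM ATP, within the enzyme's linear range. Buffer: 50 mM imidazole pH 7.2, 50 mM KCl, 7 mM MgCl2, 0.01% Tween 20, 0.05% BSA; luminescence read after 8 min at ambient temperature.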
ELG1 genotoxic: qHTS screen for small molecules that induce genotoxicity in human embryonic kidney (HEK293T) cells expressing luciferase-tagged ELG1; 330,000 compounds, 1.3% hits; Potency, µM (doses to about 46 µM), hits mostly activators; HEK293T ELG1-luciferase reporter, luminescence, 16 h; also: nearly all actives have a fitted effect of over 60% in size
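16 hr compound incubation (37 °C, 5% CO2) of HEK293T cells carrying luciferase-tagged ELG1; luciferase then measured by ONE-Glo luminescence after 30 min at RT.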
Rab9 prom act: qHTS Assay for Rab9 Promoter Activators; Huh7 Rab9 promoter-luciferase reporter, luminescence, 24 h; Potency, µM (doses to about 9.22 µM), most hits filed as activators; 320,000 compounds, 2.8% hits; AID 485297, 2010; also: nearly all actives have a fitted effect of over 60% in size
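Luciferase signal after 10 min detection reagent at ambient indicates Rab9 promoter upregulation; stably transfected Huh7 cells were treated 24 h with compound in DMSO at 37 °C, 5% CO2.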
Numbers stand for hits; [ ] = another dose, or the depositor's remark. Calls follow the shape of the dose curve; as a rule, active = well fitted curve in the direction sought with a large enough effect; inconclusive = small, poorly fitted or top-dose-only effect, or another doubt; inactive = no such curve, though single readings can be large; an effect the other way counts as inactive or inconclusive.

What do the screens show for `COc1cc2c(cc1NC(=O)Cc1ccc(C)cc1)oc1ccccc12`?
FLuc counter: 15.1µM; NPC1 prom act: inactive; SMN2 splice up: 8.91µM; KinaseGlo FLuc: inactive; ELG1 genotoxic: inactive; Rab9 prom act: inconclusive

Results for COc1ccc(CN[C@H](C)C(=O)O)cc1 ?
SMN2 splice up: inactive[9.22 µM]; KinaseGlo FLuc: inactive[7.66 µM]

What do the screens show for `Cc1c(Cl)cccc1NC(=O)c1cc2nc(-c3ccc4c(c3)OCO4)cc(C(F)(F)F)n2n1`?
FLuc counter: inactive; SMN2 splice up: inactive

How did O=C(c1ccc2c(c1)OCO2)N1CCN(c2ccccc2)CC1 do in these assays?
FLuc counter: inactive; NPC1 prom act: inactive; SMN2 splice up: inactive; KinaseGlo FLuc: inactive; ELG1 genotoxic: inactive; Rab9 prom act: inactive

Results for COc1ccc2cc(-c3ccsc3)ncc2c1 ?
FLuc counter: 1.9µM; NPC1 prom act: inconclusive; ELG1 genotoxic: inconclusive; Rab9 prom act: inactive

How did Cc1cc(C)n(C(=O)/C=C/c2cccs2)n1 do in these assays?
FLuc counter: 16.9µM; NPC1 prom act: inactive; ELG1 genotoxic: inactive; Rab9 prom act: inactive

How did COc1cc(/C=N/Nc2ccccc2C(F)(F)F)ccc1O do in these assays?
FLuc counter: 13.5µM; NPC1 prom act: inactive; KinaseGlo FLuc: inactive; ELG1 genotoxic: inactive; Rab9 prom act: inconclusive

Results for Cc1cc(=O)[nH]c(SCc2ccccc2)n1 ?
FLuc counter: inactive; NPC1 prom act: inactive; ELG1 genotoxic: inactive; Rab9 prom act: inactive

What do the screens show for `O=C(NCCc1ccccc1)c1cnc2n(c1=O)CCS2`?
FLuc counter: inconclusive; NPC1 prom act: inconclusive; SMN2 splice up: inconclusive; KinaseGlo FLuc: inactive; ELG1 genotoxic: inconclusive; Rab9 prom act: 2.2µM

Results for O=C(Nc1cccnc1)c1ccc(C(=O)Nc2cccnc2)cc1 ?
FLuc counter: inactive; NPC1 prom act: inactive; KinaseGlo FLuc: inactive; ELG1 genotoxic: inactive; Rab9 prom act: inactive

Results for COc1ccc(NCC(=O)N/N=C(\C)c2cc3ccccc3o2)cc1 ?
FLuc counter: 17µM; NPC1 prom act: inactive; SMN2 splice up: inactive; KinaseGlo FLuc: inactive; ELG1 genotoxic: inactive; Rab9 prom act: inactive

How did Cc1ccc2c(C)c(C(=O)N(Cc3ccc(Cl)cc3)C3CCS(=O)(=O)C3)oc2c1 (stereo not given) do in these assays?
FLuc counter: inactive; SMN2 splice up: inactive

What do the screens show for `CSc1nnc(-c2ccccc2SC)o1`?
FLuc counter: inactive; NPC1 prom act: inactive; SMN2 splice up: inactive; KinaseGlo FLuc: inactive; ELG1 genotoxic: inactive; Rab9 prom act: inactive

What do the screens show for `CC(=O)Nc1cccc(OCC(=O)Nc2ccccc2)c1`?
FLuc counter: inconclusive; NPC1 prom act: 3.5µM; SMN2 splice up: 22µM; KinaseGlo FLuc: inactive; ELG1 genotoxic: 10µM; Rab9 prom act: 3.2µM

Results for CCC(C)NC(=O)Cn1ncc2c([nH]c3ccc(C)cc32)c1=O (stereo not given) ?
FLuc counter: inactive

How did CCn1c(O)c(C=C2N=c3ccccc3=N2)sc1=S do in these assays?
FLuc counter: inactive; NPC1 prom act: inactive; SMN2 splice up: inactive; KinaseGlo FLuc: inactive; ELG1 genotoxic: inactive; Rab9 prom act: inactive

What do the screens show for `CN(C)c1oc(-c2ccc(OCc3ccccc3)cc2)nc1C#N`?
FLuc counter: inconclusive; NPC1 prom act: inactive; SMN2 splice up: inconclusive; KinaseGlo FLuc: inactive; ELG1 genotoxic: 16µM; Rab9 prom act: inactive

How did COc1cc(-c2nnc(COc3ccc(Cl)cc3C)o2)cc(OC)c1OC do in these assays?
FLuc counter: inactive; NPC1 prom act: inactive; SMN2 splice up: inactive; KinaseGlo FLuc: inactive; ELG1 genotoxic: inactive; Rab9 prom act: inactive

Results for O=C(O)c1ccc(Nc2nc3ccccc3n3cnnc23)cc1 ?
FLuc counter: 7.6µM; SMN2 splice up: inactive

Results for O=S(=O)(Nc1cccc2ccccc12)c1ccccc1 ?
FLuc counter: inactive; NPC1 prom act: inactive; ELG1 genotoxic: inactive; Rab9 prom act: inactive

Results for CSc1ccc(Cl)c(C(=O)Nc2cc(S(=O)(=O)N3CCOCC3)ccc2N2CCOCC2)c1 ?
ELG1 genotoxic: inactive

How did CC(C)[C@H]1COC(c2cc(Cl)cc(Cl)c2)=N1 do in these assays?
KinaseGlo FLuc: inactive

Results for CCN(CC)CCNc1ncnc2c1[nH]c1ccc(OC)cc12 ?
FLuc counter: inactive; NPC1 prom act: inactive; SMN2 splice up: inactive; KinaseGlo FLuc: inactive; ELG1 genotoxic: inactive; Rab9 prom act: inactive

Results for Cn1c(NC(=O)/C=C/c2ccccc2)cc(=O)n(C)c1=O ?
FLuc counter: 21µM; NPC1 prom act: inactive; SMN2 splice up: 7.9µM; KinaseGlo FLuc: inactive; ELG1 genotoxic: inconclusive; Rab9 prom act: inconclusive

What do the screens show for `Cc1ccc2c(c1)c1ncnc(N3CCC4(CC3)OCCO4)c1n2C`?
FLuc counter: 10.7µM; NPC1 prom act: inactive; SMN2 splice up: inconclusive; KinaseGlo FLuc: inactive; ELG1 genotoxic: inactive; Rab9 prom act: inactive

How did COc1ccccc1NC(=O)Cn1cnc2c(cnn2-c2ccccc2)c1=O do in these assays?
FLuc counter: inactive; NPC1 prom act: inactive; SMN2 splice up: inactive; KinaseGlo FLuc: inactive; ELG1 genotoxic: inactive; Rab9 prom act: inactive

How did COc1ccc(Nc2oc(/C=C/c3ccc(OC)c(OC)c3)nc2C#N)cc1 do in these assays?
FLuc counter: inactive; SMN2 splice up: inactive

What do the screens show for `CSc1ccccc1OCc1cc(C(=O)N2CCCC(C)C2)no1` (stereo not given)?
FLuc counter: 6.7µM; NPC1 prom act: 1.6µM; ELG1 genotoxic: 5.2µM; Rab9 prom act: 1.4µM

What do the screens show for `CC(C)c1ccc(C(=O)N/N=C/c2cccc(Cl)c2Cl)cc1`?
FLuc counter: 8.49µM; NPC1 prom act: inconclusive; SMN2 splice up: inactive; KinaseGlo FLuc: inactive; ELG1 genotoxic: inactive; Rab9 prom act: inconclusive

How did O=C(Nc1nc2ccc(Cl)cc2s1)c1cccc(N2C(=O)CCC2=O)c1 do in these assays?
FLuc counter: 1.3µM; NPC1 prom act: inactive; ELG1 genotoxic: inconclusive; Rab9 prom act: inconclusive

What do the screens show for `CCc1ccc(NC(=O)C2CCN(S(=O)(=O)c3ccc4[nH]c5c(c4c3)CCCCC5)CC2)cc1`?
FLuc counter: inactive

Compound activity: PubChem, National Center for Advancing Translational Sciences (NCATS)
